Screens from PubChem BioAssay.
Only some compounds are listed: those with a hit (about 2.3% of all), similar ones and a draw of the others.
CHT PAM: allosteric activators of human choline transporter CHT | Q9GZV3 | CHT-expressing cells, membrane potential dye, choline EC20; hits give high values; LV-AA mutant CHT in HEK293 cells | B-score at 10 µM | hit rate 0.49% among 310,000;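 active = initial fluorescence not abnormally high and integrated response B-score, plate-corrected, over 3 SD above library mean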
Target sequence (Q9GZV3 whole entry, looked up): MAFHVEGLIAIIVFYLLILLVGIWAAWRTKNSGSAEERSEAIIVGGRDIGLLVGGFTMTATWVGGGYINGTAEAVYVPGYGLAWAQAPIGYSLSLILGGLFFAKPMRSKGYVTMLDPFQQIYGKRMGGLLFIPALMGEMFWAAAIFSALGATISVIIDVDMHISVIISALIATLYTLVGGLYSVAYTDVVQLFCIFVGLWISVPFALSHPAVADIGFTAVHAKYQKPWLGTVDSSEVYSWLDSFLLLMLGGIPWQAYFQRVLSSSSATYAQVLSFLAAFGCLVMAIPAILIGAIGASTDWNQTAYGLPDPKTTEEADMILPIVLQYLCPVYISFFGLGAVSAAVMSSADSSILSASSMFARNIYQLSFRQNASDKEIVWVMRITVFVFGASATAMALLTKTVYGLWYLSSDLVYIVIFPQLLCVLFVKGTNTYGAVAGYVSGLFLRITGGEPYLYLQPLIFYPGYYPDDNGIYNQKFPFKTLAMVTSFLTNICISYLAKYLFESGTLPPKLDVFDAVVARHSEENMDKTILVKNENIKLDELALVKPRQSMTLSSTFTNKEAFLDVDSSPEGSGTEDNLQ
ANO1 activ: mouse TMEM16A channel activation, primary screen; HEK293 TMEM16A/YFP-H148Q/I152L, iodide quench fluorescence; hits give low values; B-score at 10 µM; hit rate 0.3% among 340,000; AID 623877;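 active = fluorescence-ratio B-score plate-corrected deviation score at least 3 library SD below zero, with starting fluorescence score within 5 deviations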;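 note: channel opened by trigger with iodide after compound preincubation; score built on the fluorescence ratio of max minus min over baseline; more negative score means more quench and so TMEM16A activation or potentiation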
ANO1 block: inhibitors of mouse TMEM16A calcium-activated chloride channel. Q8BHY3. HEK293 TMEM16A/YFP iodide influx fluorescence, ionomycin. normalized B-score (activity score, 25-100; higher = stronger inhibition) at 10 µM. hit rate 1.2% among 310,000;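 active = ratio plate-corrected score three or more library SD toward inhibition, starting fluorescence score within five deviations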;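 note: score derived from kinetic fluorescence span divided by baseline fluorescence per well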
CHT block: human CHT choline transport inhibition. hit rate 0.86% among 310,000. AID 488975. B-score at 10 µM. Q9GZV3. CHT-expressing cells, membrane potential dye, choline response; hits give low values;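 active = B-score over 3 SD under the library average, and starting fluorescence ratio not unusually high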;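 note: choline stimulus applied at its EC90 after an EC20 pre-addition; B-score computed on integrated fluorescence ratio after choline addition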
CHT activ conf: human CHT activation, confirmatory screen; shares compounds with CHT PAM; CHT-expressing cells, membrane potential dye fluorescence (FDSS); % of choline EC20–EC90 response window; HEK293 expressing CHT LV-AA mutant; choline added at its EC20; activation, % at 10 µM; hit rate 91% among 2,500;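 active = primary screen active, with duplicate mean activation above negative control mean plus 3 SD, cut at about 11% in these data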
HEK293 MP dye: CHT activator counter-screen hit in parental HEK293 cells; ratio readout change at 10 µM, hits read low; membrane potential dye fluorescence (FDSS); measured after EC20 choline addition; shares compounds with CHT PAM; hit rate 62% among 2,500;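 active = duplicate-averaged ratio beyond 3 SD from buffer wells, up or down, though filed actives are nearly all decreases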
An asterisk follows results filed as active; i = inactive; nt = not tested or not shown.

SMILES	CHT PAM	ANO1 activ	ANO1 block	CHT block	CHT activ conf	HEK293 MP dye
CCCn1ccnc1SC(C)C(=O)Nc1c(C)n(C)n(-c2ccccc2)c1=O (stereo unspecified)	nt	i	nt	nt	nt	nt
COc1ccc(-c2csc(N(CCCN(C)C)C(=O)c3cccs3)n2)cc1	i	i	i	i	36*	-43*
CCN(C(=O)C1=COCCO1)c1nc2c(C)cccc2s1	i	i	i	i	nt	nt
Nc1cnnc(N/N=C\c2ccccc2)c1Cl	6.4*	i	i	i	57*	-54*
Cc1ccc2nc(CCc3ccc(N)cc3)[nH]c2c1	i	i	i	i	nt	nt
O=C(O)/C=C/C(=O)Nc1ccc2c(c1)C(=O)c1ccccc1C2=O	i	i	i	i	28*	-27*
Cn1c(SCC(=O)c2ccccc2)nnc1-c1cccc(N)c1	i	i	i	i	nt	nt
COc1ccccc1N(C(=O)c1ccco1)C(C(=O)NC1CCCC1)c1cccs1 (stereo unspecified)	11*	i	i	i	23*	i
N#CCC(=O)NNc1c([N+](=O)[O-])cc(C(F)(F)F)cc1[N+](=O)[O-]	i	i	i	i	27*	-44*
CC(=O)c1ccc[n+](CC(=O)NC(C)c2ccccc2)c1 (stereo unspecified)	i	i	i	i	nt	nt
Cc1cc(C)nc(N2CCC(C(=O)NCc3ccccc3)CC2)n1	i	i	i	i	nt	nt
CCCCCCCN1C(N(C)C)=NC[C@@H]1Cc1ccccc1	6.8*	i	i	i	25*	i
CCOC(=O)CSc1nc(-c2ccc(OC)cc2)ns1	i	i	i	i	nt	nt
CC(C)(C)N(CC(=O)NC1CCCCC1)C(=O)CS(=O)CC(=O)Nc1ccc(F)cc1 (stereo unspecified)	i	i	i	i	nt	nt
COC(=O)c1ccc2nc(C)cc(Nc3ccccc3C)c2c1	6.6*	i	i	i	44*	-44*
CN(Cc1ccc(F)cc1)C(=O)c1sccc1-c1ccccc1	6.7*	i	i	i	37*	i
CSc1nnc(-c2ccccc2N=Cc2c(C)[nH]n(-c3ccc4ccccc4c3)c2=O)c(=O)[nH]1	8.3*	i	i	i	24*	i
N=c1c2c3c(sc2ncn1CCCO)CCCC3	9.5*	i	i	i	26*	-56*
Cc1ccc(Cn2nnc3c(=O)[nH]c(C4CCCN(C(=O)Nc5ccc(F)cc5F)C4)nc32)cc1 (stereo unspecified)	i	i	i	i	nt	nt
CCc1ccc(Nc2n[n+](-c3ccccc3)c(-c3ccc(SC)cc3)s2)cc1	11*	i	i	i	26*	i
COc1ccc(N2CCN(C(=O)COC(=O)c3cc(S(=O)(=O)N(C)C)ccc3N3CCCC3)CC2)cc1	i	i	i	i	nt	nt
Cc1ccc(C(=O)NC(=S)NCC2CCCO2)cc1Br (stereo unspecified)	i	i	i	i	nt	nt
COc1ccc(CN2C(=O)[C@@H]3C(c4ccccc4Cl)=NO[C@@H]3C2=O)cc1	i	i	i	i	17*	i
Cc1ccc(NS(=O)(=O)c2cc(C(=O)NCCSc3ccc(C)cc3)ccc2C)cc1	i	i	i	i	nt	nt
CSc1nc(SCC(=O)NCC2CCCO2)c2c3c(sc2n1)CN(C)CC3 (stereo unspecified)	6.5*	i	i	i	36*	-50*
SMILES	CHT PAM	ANO1 activ	ANO1 block	CHT block	CHT activ conf	HEK293 MP dye
CCCCN(CCCNC(=O)c1c(C)cc(=O)oc1C)c1ccccc1	i	i	i	i	nt	nt
COc1ccc(C(=O)N/N=C/c2cc3ccccc3[nH]c2=O)cc1	i	i	i	i	29*	-32*
CCN(CC(=O)NCc1ccc(F)cc1)Cc1cc(=O)n2ccsc2n1	i	i	i	i	nt	nt
CCS(=O)(=O)N1Cc2ccccc2CC1C(=O)Nc1nnc(SCc2ccc(F)cc2)s1 (stereo unspecified)	i	i	i	i	nt	nt
COc1ccc2cc(C#N)c(SCC(=O)N3CCCC3)nc2c1	i	i	i	i	nt	nt
CCCCN(C(=O)CSCC(=O)Nc1ccc(C)cc1)c1c(N)n(Cc2ccccc2)c(=O)[nH]c1=O	i	i	i	i	nt	nt
C=CCC1NS(=O)(=O)OC2CCCC12 (stereo unspecified)	i	i	i	i	nt	nt
Cc1cc(=O)oc2cc(OCC(=O)N3CCC(O)CC3)c(Cl)cc12	i	i	i	i	25*	-21*
C[n+]1cn(/N=C/c2ccccc2)c2ccccc21	6.6*	i	i	i	56*	-55*
Cc1c(C(=O)CN2CCSCC2)c2ccccc2n1C	i	i	i	i	nt	nt
Cc1cc(C(=O)COC(=O)c2ccccc2O)c(C)n1CC1CCCO1 (stereo unspecified)	nt	i	nt	nt	nt	nt
CN(C)CCCNC(=O)COc1ccc(Br)cc1Cl	i	i	i	i	nt	nt
CN/C(=C/[N+](=O)[O-])NCCSCc1ccc(CN(C)C)o1	i	i	i	i	nt	nt
Cc1n(Cc2ccccc2)c2ccccc2[n+]1Cc1ccccc1	i	i	i	i	nt	nt
Cc1cc(N2CCN(C)CC2)ccc1NC(=O)c1ccc(-c2ccc(Cl)cc2)o1	i	i	i	i	4	i
CCN1C(=O)c2cccc3c(S(=O)(=O)NCCCN4CCOCC4)ccc1c23	7*	i	i	i	59*	-54*
O=C(CSc1ncn[nH]1)c1ccc(OC(F)F)cc1	7.2*	i	i	i	1	i
CCc1nc(N2CCN(C(=O)c3ccco3)CC2)c2c3c(sc2n1)CCCC3	i	i	i	i	nt	nt
Cc1[nH]c(SCC(=O)c2c(N)n(C)c(=O)n(C)c2=O)nc1Cc1ccccc1	nt	i	nt	nt	nt	nt
CCCCn1cnc2sc3c(c2c1=N)CCCC3	i	i	i	i	53*	-41*
CC[n+]1c(C)sc2c(C)cc(C)cc21	7.8*	i	i	i	62*	-60*
O=C(NC1CCN(Cc2ccccc2)CC1)c1cc(-c2ccccn2)nc2ccccc12	7.8*	i	i	i	48*	-59*
CC1=NN(C(N)=S)C(=O)C1N=Nc1c(C)cc(C)cc1C (stereo unspecified)	i	i	i	i	nt	nt
CN1/C(=C\C=[N+](C)c2ccccc2)C(C)(C)c2ccccc21	8.1*	i	i	i	75*	-24*
CCc1ccc(NC(=S)N2CCC(NC(=O)c3ccccc3OC)CC2)cc1	i	i	i	i	nt	nt
Cc1nc(N2CCN(C)CC2)c2sc(=S)n(C)c2n1	i	i	i	i	33*	-50*
